Read-outs that look alike come from different tables or passages of the source.
Key:
Parameters in all cases: species or system human, MV4-11 + K-562 + COLO205 + SK-N-BE2 + OVCAR-8
ACVR1B = settings: read-out: apparent Kd, n = 1
ACVR1 = settings: read-out: apparent Kd, n = 1
ACVR2B = settings: read-out: apparent Kd; compound concentrations: 100 nM and 1000 nM (sheet 'Samples'), CATDS: 0.67382048852526699; n = 1
ADCK3 = settings: read-out: apparent Kd, n = 1
RET = settings: read-out: apparent Kd; compound concentrations: 100 nM and 1000 nM (sheet 'Samples'), CATDS: 0.12802615197662401; n = 1
RIPK2 = settings: read-out: apparent Kd, n = 1
RIPK3 = settings: read-out: apparent Kd; compound concentrations: 100 nM and 1000 nM (sheet 'Samples'), CATDS: 9.0295884260328696E-2; n = 1
TGFBR1 = settings: read-out: apparent Kd, n = 1
ATM = settings: read-out: apparent Kd; compound concentrations: 100 nM and 1000 nM (sheet 'Samples'), CATDS: 0.55136512573741903; n = 1
PIP4K2C = settings: read-out: apparent Kd; compound concentrations: 100 nM and 1000 nM (sheet 'Samples'), CATDS: 0.19748549423912701; n = 1
PRKAG2 = settings: read-out: apparent Kd; compound concentrations: 100 nM and 1000 nM (sheet 'Samples'), CATDS: 0.19909509316552701; n = 1
BCR = settings: read-out: apparent Kd; compound concentrations:100 nM and 1000 nM (sheet 'Samples'); n = 1
BMPR1A = settings: read-out: apparent Kd; compound concentrations:100 nM and 1000 nM (sheet 'Samples'); n = 1
CSNK2A1;CSNK2A3 = settings: read-out: apparent Kd; compound concentrations:100 nM and 1000 nM (sheet 'Samples'); n = 1
CSNK2A2 = settings: read-out: apparent Kd; compound concentrations:100 nM and 1000 nM (sheet 'Samples'); n = 1
GSK3A = settings: read-out: apparent Kd; compound concentrations:100 nM and 1000 nM (sheet 'Samples'); n = 1
GSK3B = settings: read-out: apparent Kd; compound concentrations:100 nM and 1000 nM (sheet 'Samples'); n = 1
JAK2 = settings: read-out: apparent Kd; compound concentrations:100 nM and 1000 nM (sheet 'Samples'); n = 1
CSNK1D = settings: read-out: apparent Kd; compound concentrations: 100 nM and 1000 nM (sheet 'Samples'), CATDS: 0.232202944333886; n = 1
MAPK14 = settings: read-out: apparent Kd; compound concentrations: 100 nM and 1000 nM (sheet 'Samples'), CATDS: 0.251383978494441; n = 1
DDR1 = settings: read-out: apparent Kd; compound concentrations:100 nM and 1000 nM (sheet 'Samples'); n = 1
MAPKAPK2 = settings: read-out: apparent Kd; compound concentrations:100 nM and 1000 nM (sheet 'Samples'); n = 1
PKN3 = settings: read-out: apparent Kd; compound concentrations:100 nM and 1000 nM (sheet 'Samples'); n = 1
SPR = settings: read-out: apparent Kd; compound concentrations:100 nM and 1000 nM (sheet 'Samples'); n = 1
TESK2 = settings: read-out: apparent Kd; compound concentrations:100 nM and 1000 nM (sheet 'Samples'); n = 1
TGFBR2 = settings: read-out: apparent Kd; compound concentrations:100 nM and 1000 nM (sheet 'Samples'); n = 1
TTK = settings: read-out: apparent Kd; compound concentrations:100 nM and 1000 nM (sheet 'Samples'); n = 1
CDC42 = settings: read-out: apparent Kd; compound concentrations:100 nM and 1000 nM (sheet 'Samples'); n = 1
[1] = compound concentrations:100 nM and 1000 nM (sheet 'Samples')

How did the potency estimated from few doses (ACVR1B; compound concentrations: 100 nM and 1000 nM (sheet 'Samples'), CATDS: 0.112387102296717) turn out when `Cl.c1ccc(-c2ccc3c(Nc4ccc5[nH]ncc5c4)ccnc3c2)nc1` [GW440137A] was run?
The potency estimated from few doses was 0.766 µM.

What about the potency estimated from few doses (ACVR1; compound concentrations: 100 nM and 1000 nM (sheet 'Samples'), CATDS: 0.106513578189519) of the same compound?
The potency estimated from few doses was 0.904 µM.

What about the potency estimated from few doses (ACVR2B) of the same compound?
Its potency estimated from few doses is 0.0119 µM.

What about the potency estimated from few doses (ADCK3; compound concentrations: 100 nM and 1000 nM (sheet 'Samples'), CATDS: 9.7735008507333701E-2) of the same compound?
The potency estimated from few doses was 1.2 µM.

What about the potency estimated from few doses (RET) of the same compound?
The potency estimated from few doses was 0.525 µM.

And the potency estimated from few doses (RIPK2; compound concentrations: 100 nM and 1000 nM (sheet 'Samples'), CATDS: 0.29852587031983902)?
Its potency estimated from few doses is 0.0589 µM.

And the potency estimated from few doses (RIPK3)?
The potency estimated from few doses was 1.6 µM.

And the potency estimated from few doses (TGFBR1; compound concentrations: 100 nM and 1000 nM (sheet 'Samples'), CATDS: 8.5016049032497404E-2)?
The potency estimated from few doses was 2.06 µM.

For `COc1ccc2cc(-c3c(-c4ccncc4)nc(-c4ccc(S(C)(=O)=O)cc4C)n3C)ccc2c1` [SB-633825], which potency estimated from few doses (ACVR1B; [1]) is on record?
The potency estimated from few doses was 0.686 µM.

And the potency estimated from few doses (ADCK3; [1])?
Its potency estimated from few doses is 0.803 µM.

`NC(=O)c1cc(-c2ccncc2)cc(-c2ccccc2)c1N` [GSK625137A] was tested. Which potency estimated from few doses (ACVR1B; compound concentrations: 100 nM and 1000 nM (sheet 'Samples'), CATDS: 0.24390652724185299) did it give?
The potency estimated from few doses was 1.01 µM.

What about the potency estimated from few doses (ATM) of the same compound?
The potency estimated from few doses was 0.223 µM.

What about the potency estimated from few doses (PIP4K2C) of the same compound?
The potency estimated from few doses was 1.78 µM.

What about the potency estimated from few doses (PRKAG2) of the same compound?
Its potency estimated from few doses is 1.73 µM.

What does the source list for `COc1cccc(-n2ncc3c(N/N=C/c4ccncc4)ncnc32)c1` [GW784752X]?
potency estimated from few doses (ACVR1B; [1]): 0.725 µM; potency estimated from few doses (ACVR1; [1]): 0.119 µM; potency estimated from few doses (BCR): 0.641 µM; potency estimated from few doses (BMPR1A): 1.13 µM; potency estimated from few doses (CSNK2A1;CSNK2A3): 0.882 µM; potency estimated from few doses (CSNK2A2): 0.252 µM; potency estimated from few doses (GSK3A): 0.0472 µM; potency estimated from few doses (GSK3B): 0.0756 µM; potency estimated from few doses (JAK2): 0.603 µM; potency estimated from few doses (TGFBR1; [1]): 1.52 µM

For `Nc1nccc(-c2c(-c3ccc(F)cc3)nn3cc(C(F)(F)F)ccc23)n1` [GW568326X], which potency estimated from few doses (ACVR1B; compound concentrations: 100 nM and 1000 nM (sheet 'Samples'), CATDS: 0.37925228743827699) is on record?
The potency estimated from few doses was 0.526 µM.

And the potency estimated from few doses (CSNK1D)?
Its potency estimated from few doses is 1.31 µM.

And the potency estimated from few doses (MAPK14)?
The potency estimated from few doses was 1.1 µM.

And the potency estimated from few doses (TGFBR1; compound concentrations: 100 nM and 1000 nM (sheet 'Samples'), CATDS: 0.196901676551059)?
The potency estimated from few doses was 2 µM.

How did the potency estimated from few doses (ACVR1B; [1]) turn out when `Cl.Cl.Oc1cc(-c2nc(-c3ccccc3)[nH]c2-c2ccncc2)ccc1Cl.Oc1cc(-c2nc(-c3ccccc3)[nH]c2-c2ccncc2)ccc1Cl` [SB-386023-B] was run?
Its potency estimated from few doses is 0.968 µM.

What about the potency estimated from few doses (ADCK3; [1]) of the same compound?
The potency estimated from few doses was 0.373 µM.

And the potency estimated from few doses (DDR1)?
Its potency estimated from few doses is 1.84 µM.

And the potency estimated from few doses (MAPKAPK2)?
Its potency estimated from few doses is 1.7 µM.

And the potency estimated from few doses (PKN3)?
The potency estimated from few doses was 1.02 µM.

And the potency estimated from few doses (RIPK2; [1])?
Its potency estimated from few doses is 0.192 µM.

And the potency estimated from few doses (SPR)?
The potency estimated from few doses was 0.422 µM.

What about the potency estimated from few doses (TESK2) of the same compound?
Its potency estimated from few doses is 1.47 µM.

What about the potency estimated from few doses (TGFBR2) of the same compound?
Its potency estimated from few doses is 2.05 µM.

And the potency estimated from few doses (TTK)?
The potency estimated from few doses was 1.6 µM.

Which results are given for `Cl.NC(=O)c1ccc(-c2nc(-c3ccccn3)c(-c3ccc4c(c3)OCO4)[nH]2)cc1` [SB-431542-A]?
potency estimated from few doses (ACVR1B; [1]): 1.14 µM; potency estimated from few doses (CDC42): 0.731 µM; potency estimated from few doses (TGFBR1; [1]): 0.946 µM

Source: publication PMC11062922 (Nature Chemical Biology, 2023)
